PubChem BioAssay AID720513 (Broad Institute, 2013)
The campaign covered roughly 2,100 compounds. About 480 (23%) were called active. Roughly 5% stayed inconclusive and do not appear here.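 Rule for the calls: active = fitted curve reaches 40% activation at or below the top valid concentration, in every replicate test; inconclusive = replicate tests disagree on the call; inactive = the rest, including activity in the opposite direction.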 Only a sample is shown. Potency and affinity values are given separately.

Assay: activators raising PGC1a acetylation in cells, dose response, cell-based, cherry-picked samples, set 6 (AID 720513);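 note: cells made to overexpress flag tagged PGC1a plus GCN5 acetyltransferase by viral infection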
Conditions: U2OS PGC1a acetylation AlphaLISA, overnight, 0 = neutral, -100 = inhibitor control; series mostly up to 19.5 µM; activation (acetylation increase): at the top concentration

Activation (acetylation increase), inactive:
Cc1ccccc1NC(=O)Nc1ccccc1Br -20.9%, Cc1ccc(C)c(NC(=O)c2nnn(Cc3ccccc3)c2N)c1 -13.6%, Cc1cc(C)n(-c2ccc(Cl)c(C(=O)OCC(N)=O)n2)n1 -15%, CC(C)(C)c1ccc(CCC2OCC(C[N+]3(C)CCOCC3)O2)cc1 (configuration not stated) 5.53%, Clc1ccccc1CN1CCSCC1 6.01%, COc1ccc(-c2cc(N)n(S(=O)(=O)c3c(F)c(F)c(F)c(F)c3F)n2)cc1OC -103%, O=C(CCSc1nnc(-c2ccc(O)cc2)o1)N1CCOCC1 12.8%, NNS(=O)(=O)c1ccc(Cc2ncc(C(F)(F)F)cc2Cl)s1 33.5%, O=S(=O)(c1ccccc1)c1ncc(C(F)(F)F)cc1Cl -79%, CC(=O)N(c1cccc(C)c1)S(=O)(=O)c1ccc(Cl)cc1 30.1%, CC(C)NC(=O)N(C)C[C@H]1OCc2cnnn2CCCC(=O)N([C@@H](C)CO)C[C@H]1C 7.69%, Oc1ccc(/C=N/Nc2nc(-c3ccc(Cl)cc3)cc(C(F)(F)F)n2)cc1 -17.5%, O=C(CCC1CCCCC1)NCc1cccs1 -11.8%, Cn1cccc1C(=O)OCC(=O)Nc1ccc2c(c1)CCC2 10.5%, O=C(Cc1ccc(-n2cccc2)cc1)NCc1cccs1 -20.2%, CCOc1ccc(N(C(=O)Nc2ccccc2)C2=NCCC2)cc1 24.3%, CCOc1ccc(NS(=O)(=O)c2ccc3c(c2)oc(=O)n3C)cc1 -6.91%, O=C(OCc1ccccc1)N1CCC2CC1c1cc(-c3ccc(F)cc3)ccc12 (configuration not stated) 1.69%, COc1cccc(OC)c1NC(=O)C1CCCN1C(=O)NCc1ccccc1 (configuration not stated) 2.12%, COc1ccc(Cl)cc1NC(=O)CN1CCC(n2nnc3cc(C)ccc32)CC1 12.8%, O=C(NCC[C@@H]1CC[C@H](NS(=O)(=O)c2ccccc2)[C@@H](CO)O1)c1ccccc1F 18.5%, CCOC(=O)C1CCCN(C(=O)CSc2ccc(Br)cc2)C1 (configuration not stated) -4.05%, CCCNC(=O)Nc1ccc2c(c1)C(=O)N(C)C[C@H](OC)[C@H](C)CN(CC1CCCC1)[C@@H](C)CO2 16.9%, O=C(Cc1ccccn1)N[C@H]1CC[C@H](CCn2cc(-c3ccccc3)nn2)O[C@@H]1CO -10.6%, CCNC(=O)C1(C)CCCN1Cc1ccccc1Cl (configuration not stated) 44.3%, N#CC(C#N)=c1ccc2c(c1)NC1(CCCCC1)N=2 -10.6%, O=C(c1ccco1)N(Cc1ccc([N+](=O)[O-])cc1)c1ccc(Br)cc1 32.8%, C#CCN(C[C@@H]1[C@@H](OC(=O)NCC2CCCCC2)[C@@H](OC(=O)NCC2CCCCC2)Cn2c(=O)ccc(=O)n21)S(=O)(=O)c1ccc(C)cc1 -98.4%, COc1ccc(OCCCC(=O)OCC(=O)Nc2c(C)nn(-c3ccccc3)c2C)cc1 -6.1%, O=C(C[C@@H]1C=C[C@@H](NC(=O)Nc2ccc(C(F)(F)F)cc2)[C@H](CO)O1)NCc1ccccn1 -16.3%, C[C@@H]1CN([C@@H](C)CO)C(=O)CCCn2nncc2CO[C@@H]1CN(C)C(=O)NC1CCCCC1 3.28%, Cc1cc(C)c(C(=O)/C=C/c2ccc(C(C)C)cc2)c(=O)[nH]1 -29.3%, C[C@H]1CN([C@@H](C)CO)S(=O)(=O)c2ccc(C3=CCCC3)cc2O[C@H]1CN(C)Cc1cncnc1 11.6%, O=S(=O)(Nc1cc(Sc2ncn[nH]2)c(O)c2ccccc12)c1ccccc1 -96.2%, COc1ccc(NC(=O)N[C@@H]2CC[C@H](CCn3cc(-c4ccccc4F)nn3)O[C@@H]2CO)cc1 34%, O=C(Cn1ncc(Cl)c(Cl)c1=O)c1ccc2c(c1)OCCO2 -78.9%, O=C(Cn1ncc(Cl)c(Cl)c1=O)c1ccc(Cl)cc1 -107%, Cc1ccc(NC(=O)Cn2ncc(Cl)c(Cl)c2=O)cc1S(=O)(=O)N1CCCCC1 -92.6%, O=C(Cn1ncc(Cl)c(Cl)c1=O)N1CCN(S(=O)(=O)c2ccc3ccccc3c2)CC1 -94.6%, C[C@H](CO)N1C[C@H](C)[C@@H](CN(C)Cc2cccnc2)Oc2cc(C#CC3CCCCC3)ccc2S1(=O)=O -75.6%, Cc1noc(C)c1NC(=O)N(C)C[C@@H]1Oc2ccc(NS(=O)(=O)c3cn(C)cn3)cc2C(=O)N([C@@H](C)CO)C[C@@H]1C 8.74%, CN=C1c2cc3cc(OC)ccc3n2CCN1Cc1ccccc1 42.6%, Cc1cc(N2CCN(C)CC2)nc(=S)[nH]1 -14.8%, COc1cc(OC)cc(C(=O)N[C@H](C(=O)OCC(=O)NC(=O)NC(C)(C)C)C(C)C)c1 -10.6%, OC[C@H]1[C@@H](c2ccc(C#CC3CCCC3)cc2)[C@@H]2CN(CCC(F)(F)F)CCCCN12 -96.1%, N#C[C@@H]1[C@H](c2ccccc2C2=CCCCC2)[C@H](CO)N1C(=O)Cc1ccncc1 4.27% [at 21 µM], NC(=O)c1oc2ccccc2c1NC(=O)C1CC(=O)N(c2ccccc2)C1 (configuration not stated) 42.6%, CN(C)C(=O)C[C@H]1CC[C@@H](NC(=O)C2CCC2)[C@H](CO)O1 -23.8%, COCCOc1ccc(C(F)(F)F)cc1NC(=O)CN1C(=O)NC2(CCCc3ccccc32)C1=O (configuration not stated) -4.64%, CCOC(=O)c1[nH]c2ccc(OC)cc2c1NC(=O)c1ccc2c(c1)OCO2 -3.22%, CCOC(=O)c1[nH]c(C)c(C(=O)Nc2cc(Cl)ccc2C)c1C -1.9%, O=c1c2c(nc3c(-c4ccc(Cl)cc4)c[nH]n13)CCCC2 -8.3%, CC(C)(O)c1cc(=O)sc2nc3ccccc3n12 12.9%, O=C(NC1CCCC1)C(c1ccccc1)N(Cc1ccc(F)cc1)C(=O)c1csnn1 (configuration not stated) 22.9%, O=C(NC1CCCC1)C(c1ccncc1)N(Cc1ccccc1F)C(=O)c1csnn1 (configuration not stated) -10.3%, C[C@@H]1CN([C@H](C)CO)C(=O)c2cccc(NC(=O)Nc3cccc4ccccc34)c2O[C@H]1CN(C)S(C)(=O)=O 6.73%, C[C@@H]1CN([C@@H](C)CO)C(=O)CCCn2cc(nn2)CO[C@H]1CN(C)C(=O)Cc1ccccc1 8.97%, CC(=O)N(C)C[C@H]1Oc2ncc(C#CCc3ccccc3)cc2C(=O)N([C@@H](C)CO)C[C@H]1C 5.97%, CCn1c(=N)n(CC(=O)c2ccc(OC)c(OC)c2)c2ccccc21 5.92%, CC(=O)Oc1ccc(-c2csnn2)cc1 0.471%, CCCNC(=O)CN(C)C(=O)c1n[nH]c2ccccc12 18.4%, O=c1[nH]c(=O)c2[nH]c(=S)[nH]c2[nH]1 -1.47%
